Source: the supplement of paper PMC6555819

What follows are sequences tested on RARb:RXRa (NR concentration 270 nM, RXRa partner concentration 90 nM) (assay: PBM binding z-score (relative to random genomic background probes); higher = stronger binding; sequences stand for … in GC…GCGATTGACAGCGTAGAATGAAGG).
Summary of the method: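 Binding z-scores were set against random background probes. The data came from custom Agilent 4×180K protein-binding microarrays carrying double-stranded probes with 34-nt variable regions, incubated 1 h with ligand-free nuclear receptor dimers. Partner-specific antibodies detected binding, and scanned fluorescence was regression-normalized.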
Sequence CTATGTAGGGTAAGGGGGTCATTCAGTTTGAAAG has a PBM binding z-score of 3.72.
In the case of TCGAGAAGGTTACGGGGGCATTCAGGGATGAAGA, the PBM binding z-score is reported as 3.65.
TCGAGTAGGTTACGGGGGTATTCAGGGATGAAGA was tested, and the PBM binding z-score was 2.07.
CCGAGTAGGTTACGAGGGGGCATTTAGTGCGAAT gave a PBM binding z-score of 2.09.
In the case of TCGAGTAGGTTACAGGGGCATTCAGGGATGAAGA, the PBM binding z-score is reported as 1.59.
With CCGAGTAGGTTACGACGGGGCATTCAGTGCGAAT the PBM binding z-score was 1.23.
CCGAGTAGGTTACGAGGGGGCATGCAGTGCGAAT showed a PBM binding z-score of 2.26.
CTATGCAGGTTAAGGGGGTCATTCAGTTTGAAAG gave a PBM binding z-score of 3.52.
TCGAGTAGGGTACGGGGGCATTCAGGGATGAAGA was tested, and the PBM binding z-score was 2.37.
With CCGAGTAGGTTACGAGCGGGCATTCAGTGCGAAT the PBM binding z-score was 0.908.
Sequence CCGAGTAGGTTACGAGGGGGCCTTCAGTGCGAAT has a PBM binding z-score of 1.47.
With TCGAGTAGGTTAGGGGGGCATTCAGGGATGAAGA the PBM binding z-score was 3.15.
Work on CTATGTAGGTTAAGGGGTTCATTCAGTTTGAAAG yielded a PBM binding z-score of 1.82.
With CTATGTAGGTTAAGGGGGTCAATCAGTTTGAAAG the PBM binding z-score was 3.41.
Sequence CCGAGTAGGTTACGAGGGGGCATTCACTGCGAAT has a PBM binding z-score of 2.12.
In the case of TCGAGTAGGTTACGGGGGCATTCCGGGATGAAGA, the PBM binding z-score is reported as 2.51.
In the case of CTATGTAGTTTAAGGGGGTCATTCAGTTTGAAAG, the PBM binding z-score is reported as 3.68.
For CCGAGTAGGTTACGAGGGGGCAATCAGTGCGAAT, the PBM binding z-score was 2.16.
CTAGGTAGGTTAAGGGGGTCATTCAGTTTGAAAG gave a PBM binding z-score of 3.26.
With CTATGTATGTTAAGGGGGTCATTCAGTTTGAAAG the PBM binding z-score was 3.74.
For CCGAGTAGATTACGAGGGGGCATTCAGTGCGAAT, the PBM binding z-score was 0.973.
CCGAGTAGGTTACGAGGGGGCACTCAGTGCGAAT was tested, and the PBM binding z-score was 2.04.
CCGAGTAGGTTGCGAGGGGGCATTCAGTGCGAAT gave a PBM binding z-score of 1.57.
For TCGAGTTGGTTACGGGGGCATTCAGGGATGAAGA, the PBM binding z-score was 1.97.
CTACGTAGGTTAAGGGGGTCATTCAGTTTGAAAG was tested, and the PBM binding z-score was 3.63.
Sequence CTTTGTAGGTTAAGGGGGTCATTCAGTTTGAAAG has a PBM binding z-score of 3.67.
Work on CTATGTAGGTTAAGGGGGTCATTAAGTTTGAAAG yielded a PBM binding z-score of 3.58.
With TCGAGTAGGTTACGGTGGCATTCAGGGATGAAGA the PBM binding z-score was 0.864.
For CTATGTAGGTTAAGGGGCTCATTCAGTTTGAAAG, the PBM binding z-score was 0.689.
TCGAATAGGTTACGGGGGCATTCAGGGATGAAGA was tested, and the PBM binding z-score was 3.33.
Sequence CTATGTAGGTTAAGGGGATCATTCAGTTTGAAAG has a PBM binding z-score of 1.05.
CCGAGTAGGTTATGAGGGGGCATTCAGTGCGAAT gave a PBM binding z-score of 2.06.
In the case of CAGAGTAGGTTACGAGGGGGCATTCAGTGCGAAT, the PBM binding z-score is reported as 2.45.
CCGAGTAGGTTACGAGGCGGCATTCAGTGCGAAT showed a PBM binding z-score of 0.768.
In the case of CTATGTAGGTTAAGTGGGTCATTCAGTTTGAAAG, the PBM binding z-score is reported as 2.15.
TCGAGTAAGTTACGGGGGCATTCAGGGATGAAGA showed a PBM binding z-score of 1.34.
Work on TCGAGTAGGTTACGGGGGCATTAAGGGATGAAGA yielded a PBM binding z-score of 2.59.
With CTATGTAGGTTAAGGGGGTCATCCAGTTTGAAAG the PBM binding z-score was 3.65.
Work on TCGAGTAGTTTACGGGGGCATTCAGGGATGAAGA yielded a PBM binding z-score of 2.
